# Hit rate of the full screen: of about 310,000 compounds, about 14,000 (4.5%) showed an effect of 50% or more. The effect is printed as a negative number. Many of the other results were omitted from the sample, so strong results are more common in it than they were.
# Target: human ether-à-go-go-related gene (hERG) potassium channel (human, UniProt Q12809)
# Test: primary screen, population patch clamp on CHO cells stably expressing hERG; higher = less effect of the substance
# 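Note: peak tail current of the secondary pulse compared with the same well before compound.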
# Chain of human ether-à-go-go-related gene (hERG) potassium channel (Q12809 whole entry, looked up): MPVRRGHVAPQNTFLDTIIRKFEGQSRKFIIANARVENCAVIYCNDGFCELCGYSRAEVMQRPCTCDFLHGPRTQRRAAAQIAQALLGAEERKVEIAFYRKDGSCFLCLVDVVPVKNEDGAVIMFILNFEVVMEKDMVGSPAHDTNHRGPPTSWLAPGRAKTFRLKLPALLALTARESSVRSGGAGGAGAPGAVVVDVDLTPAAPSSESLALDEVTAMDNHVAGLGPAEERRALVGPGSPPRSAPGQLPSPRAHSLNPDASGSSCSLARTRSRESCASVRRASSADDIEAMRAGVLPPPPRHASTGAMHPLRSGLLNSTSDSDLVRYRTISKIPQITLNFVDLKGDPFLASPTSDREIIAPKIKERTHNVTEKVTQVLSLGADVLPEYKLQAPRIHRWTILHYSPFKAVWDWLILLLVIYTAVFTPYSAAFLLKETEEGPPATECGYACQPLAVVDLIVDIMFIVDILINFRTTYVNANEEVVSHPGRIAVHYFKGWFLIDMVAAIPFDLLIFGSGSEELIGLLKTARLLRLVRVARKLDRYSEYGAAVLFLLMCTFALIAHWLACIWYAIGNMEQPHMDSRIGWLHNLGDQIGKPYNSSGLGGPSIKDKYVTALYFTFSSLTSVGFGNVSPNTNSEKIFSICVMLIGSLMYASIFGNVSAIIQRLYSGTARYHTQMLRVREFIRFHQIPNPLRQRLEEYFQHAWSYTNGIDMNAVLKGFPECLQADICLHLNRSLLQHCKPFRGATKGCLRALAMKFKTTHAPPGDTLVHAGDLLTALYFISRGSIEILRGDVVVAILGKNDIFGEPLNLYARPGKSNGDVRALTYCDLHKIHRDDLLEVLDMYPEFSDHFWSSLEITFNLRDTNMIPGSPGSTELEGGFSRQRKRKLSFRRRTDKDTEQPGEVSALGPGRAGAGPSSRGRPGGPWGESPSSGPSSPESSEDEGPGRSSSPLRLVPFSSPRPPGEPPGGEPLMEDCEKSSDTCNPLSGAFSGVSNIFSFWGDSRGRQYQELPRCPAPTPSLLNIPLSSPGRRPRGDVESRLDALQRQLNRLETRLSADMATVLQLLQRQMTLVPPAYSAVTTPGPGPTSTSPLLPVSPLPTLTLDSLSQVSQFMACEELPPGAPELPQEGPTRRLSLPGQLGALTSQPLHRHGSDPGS
row,Structure (SMILES),"hERG current change (%, negative = inhibition) at 10uM [%]"
1,CC1(C)CC(NNCCC#N)=CC(=[N+]2CCCC2)C1.[I-],5.87
2,O=C(O)CCC(=O)N1CCN(c2cccc(Cl)c2)CC1,12
3,COc1ccc(/C=N/NC(=O)c2cccc(Br)c2)cc1Cn1cc(Cl)cn1,8.83
4,C/C(=N\NC(=O)COc1ccccc1-c1ccccc1)c1ccccn1,-6.93
5,Cc1ccc2nsnc2c1S(=O)(=O)Nc1ccccc1C(=O)O,-7.06
6,CN(C)CCN1C(=O)c2oc3ccc(F)cc3c(=O)c2C1c1ccncc1 (stereo not drawn),-2
7,COc1ccc(CC(=O)NNC(=O)c2ccncc2)cc1,29.1
8,COc1ccc(C(C(=O)NC2CCCC2)N(C(=O)c2ccoc2C)c2ccc(C)c(C)c2)cc1 (stereo not drawn),15.1
9,Cc1ccc(C(=O)Nc2ccc(S(=O)(=O)N3CCN(C)CC3)cc2)o1,5.28
10,COc1cccc(OCC(O)CN2CCN(CCO)CC2)c1.Cl (stereo not drawn),15.7
11,C[C@@H]1CCC2[C@](C)(CO)[C@@H](O)CC[C@]2(C)[C@@]12CCC(CO)(CCO)O2 (stereo partly drawn),26.8
12,C1=CCC(CN2CCNCC2)CC1.O=C(O)C(F)(F)F (stereo not drawn),9.96
13,CC1(C)CC(=O)C=C(C(=O)NC2CCCc3c2cnn3-c2cc(F)cc(F)c2)O1 (stereo not drawn),-2.03
14,Cc1c(-c2ccncc2)oc2ccc(Br)cc2c1=O,-41.2
15,COc1ccc(NC(=S)N(CCCN2CCOCC2)Cc2ccco2)cc1,-7.89
16,CCOC(=O)c1cc2c(=O)n3ccccc3nc2n(Cc2ccco2)c1=NC(=O)c1cccnc1,-37.4
17,Cc1ccccc1-n1c(SCC(=O)Nc2ccc3c(c2)OCO3)nnc1-c1ccccn1,-65.3
18,COCCN(CCOC)C(=S)Nc1ccccc1Cl,6.62
19,Cc1c(OCC(=O)NCCCn2ccnc2)ccc2c3c(c(=O)oc12)CCCC3,-48.2

row,Structure (SMILES),"hERG current change (%, negative = inhibition) at 10uM [%]"
1,COc1ccc(C2=Nn3c(nnc3-c3ccc(OC)cc3)SC2)cc1,-55
2,O=C(N/C(=C\c1ccc([N+](=O)[O-])cc1)C(=O)N1CCOCC1)c1cccc(Br)c1,-74.2
3,Clc1ccc(-c2nc3nc4ccccc4nc3n2Cc2ccco2)cc1,-12.3
4,O=c1c2cc(NC(=S)N3CCCCC3)ccc2nc2n1CCCCC2,-55.7
5,CCCCN(C)C(=O)c1nc2ccccn2c1CN1CCSCC1,6.32
6,Cc1nn(Cc2ccc(Cl)cc2)c(C)c1NC(=O)c1ccc([N+](=O)[O-])cc1,-72.6
7,COc1ccc(C(C(=O)NC2CCCCC2)N(C(=O)c2ccccn2)c2cccnc2)cc1 (stereo not drawn),22.4
8,CC(C)n1ncc2c(C(=O)N3CCN(Cc4ccc(Br)s4)CC3)cc(C3CC3)nc21,-4.36
9,COc1c(O)ccc(/C=N/NC(=O)c2ccc3c(c2)OCCO3)c1[N+](=O)[O-],7.36
10,CCOC(=O)c1cc2sccc2n1CC(=O)N1CCN(C(=O)c2ccco2)CC1,-48.2
11,CCOc1ccc(CN(C)CC(=O)c2c(N)n(Cc3ccccc3)c(=O)n(CC)c2=O)cc1OC,-75.5
12,O=S(=O)(c1cccs1)N1CCN(c2ccccc2Cl)CC1,9.51
13,COCCNC(=O)c1c[nH]c2ccc(S(=O)(=O)N3CCc4ccccc43)cc2c1=O,6.11
14,COC(=O)CCC(C)N1CCC(Oc2ccc(C(=O)N3CCCC3)cc2)CC1 (stereo not drawn),-11
15,Cc1ccc2oc(=O)n(CC(=O)O)c2c1,23.8
16,Cc1cc(Nc2cccc(Br)c2)c2ccccc2n1,-86.2
17,CNC(=S)NNC(=O)c1cccn(Cc2ccccc2)c1=O,19
18,Cc1cc(=O)oc(C)c1C(=O)NCCCN1CCN(c2ccccc2F)CC1,-40.4
19,O=C(N/N=C/c1cc([N+](=O)[O-])ccc1Cl)c1cc(-c2ccccc2)nc2ccccc12,7.64

row,Structure (SMILES),"hERG current change (%, negative = inhibition) at 10uM [%]"
1,O=C(NCc1ccccc1CN1CCCC1)C1CCN(S(=O)(=O)c2ccc(Cl)cc2)CC1,-69.4
2,CN(C(=O)c1ccccc1OC1CCN(S(C)(=O)=O)CC1)C1CCOC1 (stereo not drawn),11.7
3,CCOc1ccc(NC(=O)NC(C)c2ccc3c(c2)OCO3)cc1 (stereo not drawn),21.3
4,CCC(Sc1nc2ccsc2c(=O)n1-c1ccc(Cl)c(C)c1)C(=O)NCc1ccco1 (stereo not drawn),-16.8
5,Cc1cccc(CN2CCCC(C(=O)c3cccc(OC(C)C)c3)C2)n1 (stereo not drawn),-40
6,COc1cccc(-n2c(SCC(=O)NCCC3=CCCCC3)nc3n[nH]c(C)c3c2=N)c1,-58.9
7,Cc1ccc(CSc2ccc(S(=O)(=O)N3CCOCC3)cn2)cc1,-10.2
8,CS(=O)(=O)Nc1cccc(C2=NN(C(=O)c3ccco3)C(c3cccs3)C2)c1 (stereo not drawn),-59
9,O=C(CSc1nncn1-c1cccnc1)Nc1ccccc1C(F)(F)F,4.9
10,COc1ccc(S(=O)(=O)Cc2ccc(C(=O)NCCc3cc(OC)ccc3OC)o2)cc1,-39.6
11,CC(=O)c1ccc(OCC(=O)N(C2CCCCC2)C2CCS(=O)(=O)C2)cc1 (stereo not drawn),-2.18
12,COc1cccc(-n2c(CN3CCN(Cc4ccccc4)CC3)nc3ccc([N+](=O)[O-])cc3c2=O)c1,-52.8
13,CCOC(=O)c1c(NC(=O)CC)sc2c1CCN(Cc1ccccc1)C2.Cl,-14.5
14,CCNC(=S)N/N=C1\CCCCc2ccccc21,-3.93
15,O=C(CC12CC3CC(CC(C3)C1)C2)Nc1ccc2c(c1)COC2=O,-9.44
16,COC(=O)c1[nH]c2ccc(Br)cc2c1NC(=O)CN1CCCc2ccccc21,-4.4
17,CCN1CCN(C(=S)Nc2cccc(C(F)(F)F)c2)CC1,-7.79
18,O=C(C[n+]1ccccc1)N/N=C/c1ccccc1[N+](=O)[O-].[Cl-],40.2
19,O=C1Nc2cc(C(=O)N3CCC(N4CCCCC4)CC3)ccc2S/C1=C\c1ccccc1,-58.3
